Results filed as inconclusive are left out. A call without a number means that no potency is given here. Active and inactive are the calls of the source. Calls follow the shape of the dose curve; as a rule, active = well fitted cell-killing curve with a large enough effect; inconclusive = small, poorly fitted or top-dose-only effect, or effect the other way; inactive = no such curve, though single readings can be large or run the other way.
Potency is read from the fitted curve at half-maximal effect.

This assay can be described thus: Quantitative High-Throughput drug screen in 47 multiple myeloma cell lines against the NCATS MIPE library collection: PE2_PLB cell viability assay (AID 1919869). Also: nearly all actives have a fitted effect of over 35% in size. The following applies: PE2_PLB myeloma cells viability, ATP luminescence, 48 h; series mostly up to 45.8 µM. The procedure, abridged: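 Cells were exposed to library compounds for 48 hours, after which ATP was measured by CellTiter-Glo. Signal was taken as median relative luminescence units.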
Take `c1cnc2cc3c(cc2n1)C1CNCC3C1`: the Potency result is “inactive”.
In the case of `CC1(C)C(=O)N(CCN2CCC(C(=O)c3ccc(F)cc3)CC2)c2ccccc21` it was 23.5 µM (active); in that of `N=C(N)c1ccc2cc(OC(=O)c3ccc(N=C(N)N)cc3)ccc2c1`, 10.5 µM (active); in that of `CN(C)C(=O)COC(=O)Cc1ccc(OC(=O)c2ccc(N=C(N)N)cc2)cc1`, 5.26 µM (active).
Turning to `COc1cc(OC)c(C(=O)CCCN2CCCC2)c(OC)c1`, the Potency result is “inactive”.
In the case of `C[C@]12CCC(=O)C=C1CC[C@@H]1[C@H]2[C@@H](O)C[C@@]2(C)[C@H]1CC[C@]2(O)C(=O)CO` it was “inactive”; in that of `Cc1nc(Nc2ncc(C(=O)Nc3c(C)cccc3Cl)s2)cc(N2CCN(CCO)CC2)n1`, 3.32 µM (active).
As to `CCCOc1ccc2nc(NC(=O)OC)[nH]c2c1`, the Potency was 0.0469 µM (active).
The value for `CC1=C(C(=O)O)N2C(=O)[C@@H](NC(=O)[C@H](N)C3=CCC=CC3)[C@H]2SC1` was “inactive”; that for `CC(C)Oc1ccc2c(=O)c(-c3ccccc3)coc2c1` was “inactive”.
In the case of `CC1(C)CCC(C)(C)c2cc(NC(=O)c3ccc(C(=O)O)cc3)ccc21` it was 20.9 µM (active).
As to `CCOC(=O)C1=C(O)C(=O)N(Cc2ccccc2)C1`, the Potency result is “inactive”.
As to `CCC1=C(C)CN(C(=O)NCCc2ccc(S(=O)(=O)NC(=O)NC3CCC(C)CC3)cc2)C1=O` (configuration not stated), the Potency entry was “inactive”.
With `CC(C)[N+]1(C)[C@@H]2CC[C@H]1CC(OC(=O)C(CO)c1ccccc1)C2` (some centres not stated), the Potency entry is “inactive”.
Regarding `O=C(NOCC1CC1)c1ccc(F)c(F)c1Nc1ccc(I)cc1Cl`, the Potency was 6.62 µM (active).
As for `C[C@H](Cn1cnc2c(N)ncnc21)OCP(=O)(O)O`, the Potency result is “inactive”.
For the compound `Cc1cc(=O)c2c(O)c3c(O)cc(=O)c4c3c3c(cc(O)c1c23)C(C)(C)C=4O`, the Potency is 0.296 µM (active).
The value for `Oc1ccc(OCc2ccccc2)cc1` was “inactive”; that for `O=C(NCCO[N+](=O)[O-])c1cccnc1` was “inactive”.
The value for `CC(=O)O[C@H]1C(=O)[C@@]2(C)C([C@H](OC(=O)c3ccccc3)[C@]3(O)C[C@H](OC(=O)[C@H](O)[C@@H](NC(=O)c4ccccc4)c4ccccc4)C(C)=C1C3(C)C)[C@]1(OC(C)=O)CO[C@@H]1C[C@@H]2O` (some centres not stated) was “inactive”; that for `CCCCCCCCCCCCCCCCCCCCCCO` was “inactive”; that for `C[C@@H](c1ncncc1F)[C@](O)(Cn1cncn1)c1ccc(F)cc1F` was “inactive”.
In the case of `CN(C)[C@@H](CCOc1cccc2ccccc12)c1ccccc1` it was 23.5 µM (active).
Turning to `CN(C)CCc1c[nH]c2ccc(Cn3cncn3)cc12`, the Potency entry is “inactive”.
In the case of `CC(=O)N1CCN(c2ccc(OC[C@H]3CO[C@](Cn4ccnc4)(c4ccc(Cl)cc4Cl)O3)cc2)CC1` it was 14.8 µM (active).
On to `CN1C(C(=O)Nc2ccccn2)=C(O)c2sccc2S1(=O)=O`, for which the Potency result is “inactive”.
The value for `C=CCc1cc(OC)c(O)c(C(=O)NCCO)c1` was “inactive”.
